Results from PubChem BioAssay (NCATS).
Active and inactive are the calls of the source. Calls follow the shape of the dose curve; as a rule, active = well fitted inhibition curve with a large enough effect; inconclusive = small, poorly fitted or top-dose-only effect; inactive = no such curve, though single readings can be large or run the other way.

Test: qHTS assay for measurement of the activity of small molecule inhibitors on Zika virus induced Caspase-3 activity in human astrocytoma cells (AID 1224859)
Details: SNB-19 ZIKV-induced caspase-3/7, luminescence, 6 h; series mostly up to 45.7 µM; activity change, negative = inhibition: at the top concentration
From the text: National Center for Advancing Translational Sciences [NCATS]
Johns Hopkins University School of Medicine
Increase in the Caspase-3 activity indicates an activation of apoptosis cell death pathway caused by Zika virus infection in certain types of neuronal cells including human neural progenitor cells (hNPCs), astrocytes, and astrocytoma cell line (SNB-19). This cell-based caspase-3 activity assay measures the increased caspase-3 activity in the astrocytoma cell line (SNB-19) after a 6-hour Zika virus infection with a luminescence readout. A decrease in the luminescence signal in this assay by small molecule treatment indicates an inhibitory effect of that small molecule on the Zika virus induced caspase-3 activity that may correlate with its effect on reduction of Zika virus caused cell death.
The medium for SNB-19 cells is composed of RPMI 1640 (ATCC, Cat.# 30-2001), 10% fetal bovine serum (FBS) (GE healthcare Life Sciences, Cat.# SH30071.03), and 1% Pen/Strep (Gibco, Cat.# 15140-122). A Caspase-Glo 3/7 assay kit (catalog number G8092; Promega, Madison, WI) was used to detect caspase-3 activity induced by Zika virus infection in human cells. The reagent mixture was reconstituted as described in the protocol from the manufacturer. Polystyrene tissue culture treated and PDL coated white plates were obtained from Greiner Bio-One (Monroe, NC). Cells were seeded in 384- or 1536-well assay plates and cultured at 37 C with 5% CO2 for 16 to 20 hours. The typical cell seeding density in the 1536-well plate assay is 250 cells/well in 3ul medium for SNB-19 cells in tissue culture treated plates. Compounds were added to cells and incubated for one hour before addition of ZIKV solution to cells (2 FFU/cell). After incubation at 37 C with 5% CO2 for 6 hours, the reagent mixture of Caspase-Glo 3/7 assay kit was added to each well, followed by incubation at room temperature for 30 minutes. The luminescence intensity of the assay plates was measured using a ViewLux plate reader (PerkinElmer). Data were normalized by using the cell-containing wells without ZIKV as a negative control (0% induction of caspase 3/7 activity) and wells containing ZIKV infected cells (Caspase-3 activity induced) as a positive control (100% induction of caspase 3 activity). The percentage inhibitions of the increased Caspase-3 activity by small molecule inhibitors were then calculated.

Row | SMILES | activity change, negative = inhibition | outcome
1 | CC(=O)NC1CCSC1=O (stereo not given) | 2.94% (inactive) | –
2 | c1ccc2c(c1)sc1ccccc12 | -7.13% (inactive) | –
3 | C[C@]12CCC(=O)C=C1CC[C@@H]1[C@@H]2CC[C@]2(C)C(=O)CC[C@@H]12 | -1.89% (inactive) | –
4 | CCN[C@@H](C)Cc1ccccc1 | -1.73% [at 92.8 µM] (inactive) | –
5 | CC[N+]1(CC)CCC(OC(=O)C(O)(c2ccccc2)c2ccccc2)C1 (stereo not given) | 32.4% (inactive) | –
6 | C[C@](O)(CS(=O)(=O)c1ccc(F)cc1)C(=O)Nc1ccc(C#N)c(C(F)(F)F)c1 | 22.9% (inactive) | –
7 | CCN[C@H](C)Cc1cccc(C(F)(F)F)c1 | 4.7% [at 92.8 µM] (inactive) | –
8 | c1ccc(N2CCNCC2)cc1 | 10% (inactive) | –
9 | CCCCCCC(=O)CCCCCC/C=C/C[C@@H](O)[C@H](O)[C@@](N)(CO)C(=O)O | 1.18% [at 20.5 µM] (inactive) | –
10 | CNCC(=O)c1ccc(O)c(O)c1 | -8.89% (inactive) | –
11 | CCC1(c2ccc(N)cc2)CCC(=O)NC1=O (stereo not given) | – | inactive
12 | CC(Cc1ccccc1)N(C)Cc1ccco1 (stereo not given) | 1.4% (inactive) | –
13 | CC(C)C[C@H](CN)CC(=O)O | 17.9% (inactive) | –
14 | CCc1cc2c(s1)-n1c(C)nnc1CN=C2c1ccccc1Cl | -6.98% (inactive) | –
15 | O=C1OC(CCN2CCCCC2)OC1(c1ccccc1)c1ccccc1 (stereo not given) | 11% (inactive) | –
16 | CN1C(=O)NC(=O)C(C)(C2=CCCCC2)C1=O (stereo not given) | -8.08% (inactive) | –
17 | NC1=NC(=O)C(c2ccccc2)O1 (stereo not given) | -7.21% (inactive) | –
18 | Nc1nc(N)nc(NC2CC2)n1 | 8.45% (inactive) | –
19 | COc1ccc2c3c1O[C@H]1[C@H](O)CC[C@H]4[C@@H](C2)N(C)CC[C@@]341 | -0.312% [at 92.8 µM] (inactive) | –
20 | CN(C)CCc1c[nH]c2cccc(OP(=O)(O)O)c12 | -5.86% [at 92.8 µM] (inactive) | –

Row | SMILES | activity change, negative = inhibition | outcome
21 | COC(=O)[C@@H](N)CCCN/C(N)=N/[N+](=O)[O-] | -14.2% (inactive) | –
22 | CCC1(CC)C(=O)C=CNC1=O | 8.91% (inactive) | –
23 | C#CC(O)(C=CCl)CC (stereo not given) | -2.51% (inactive) | –
24 | C[C@]12CCC(=O)C=C1CC[C@@H]1[C@@H]2CC[C@@]2(C)[C@H]1CC[C@]2(C)O | -7.27% (inactive) | –
25 | COc1cc(CCN)cc(OC)c1OC | -12.4% [at 92.8 µM] (inactive) | –
26 | O=C1CN=C(c2ccccc2)c2cc([N+](=O)[O-])ccc2N1 | 0.926% (inactive) | –
27 | O=C(O)CCCc1ccc(N(CCCl)CCCl)cc1 | – | inactive
28 | [N-]=[N+]=CC(=O)OC[C@H](N)C(=O)O | -17.8% (inactive) | –
29 | CC(=O)C1CCOC1=O (stereo not given) | 4.43% (inactive) | –
30 | COC1CC(=C(c2cccs2)c2cccs2)C[N+](C)(C)C1 (stereo not given) | 4.54% (inactive) | –
31 | O=C(O)c1ccc(=O)[nH]c1 | 7.51% (inactive) | –
32 | O=C(N/N=C/c1ccc([N+](=O)[O-])o1)c1cc([N+](=O)[O-])cc([N+](=O)[O-])c1O | 5.03% (inactive) | –
33 | C[N+]1(CCF)[C@@H]2CC[C@H]1CC(OC(=O)C(O)(c1ccccc1)c1ccccc1)C2 (stereo not given in full) | -4.29% (inactive) | –
34 | COP(=S)(OC)Oc1ccc(SC)c(C)c1 | 23% (inactive) | –
35 | O=c1[nH]c2ccccc2n1C1CCNCC1 | 3.29% (inactive) | –
36 | COc1cc(OC)c(OC)cc1C=O | 7.01% (inactive) | –
37 | Clc1ccccc1N1CCNCC1 | 1.73% (inactive) | –
38 | CCCCC/C=C\C/C=C\C/C=C\C/C=C\CCCC(=O)NCC(=O)O | – | inactive
39 | CN1CCC(O)(c2ccc(F)cc2)C(C(=O)c2ccc(F)cc2)C1 (stereo not given) | -2.22% (inactive) | –
40 | O=[N+]([O-])O[C@H]1CO[C@H]2[C@@H]1OC[C@H]2O[N+](=O)[O-] | 2.71% (inactive) | –
